From PubChem BioAssay AID995 (National Center for Advancing Translational Sciences (NCATS), 2007) come the findings set out here.

The campaign covered roughly 72,000 compounds. About 710 (0.99%) were called active. A call without a number means that no potency is given here. Roughly 7% stayed inconclusive and do not appear here. Calls come from the whole dose curve; as a rule, active = well fitted inhibition curve with a large enough effect; inconclusive = small, poorly fitted or top-dose-only effect; inactive = no such curve, though single readings can be large or run the other way. Many of the other results were omitted from the sample, so actives are more common in it than they were.
Potency is the fitted concentration of half-maximal effect.

The test can be described thus: qHTS Assay for Inhibitors of the ERK Signaling Pathway using a Homogeneous Screening Assay. Note: nearly all actives have a fitted effect of over 55% in size. The settings on record: HEK293-V1b, vasopressin-stimulated pERK AlphaScreen; series mostly up to 57.5 µM. The essentials: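 Phosphorylated ERK1/2 detected via AlphaScreen bead proximity in lysates of V1b-expressing HEK293 cells given 25 nM vasopressin for 5 min after 30 min compound exposure (37 °C). AC50 from Hill equation; basal DMSO 0%, vasopressin 100%.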
A general note: qHTS replaces the single test concentration by a dilution series.
Take `C=C[C@](C)(O)CCC1C(=C)CCC2[C@@](C)(CO)CCC[C@@]12C` (stereo partly specified): the Potency result is “inactive”. Regarding `Clc1ccc(C2[C@H]3CN(CC4CCCCC4)[C@H](c4ccccc4)C34CC2(c2cccnc2)C4)cn1` (stereo partly specified), the Potency entry was “inactive”. As for `O=C(O)CS(=O)c1ccc2c3c(cccc13)C(=O)c1ccccc1-2` (stereo unspecified), the activity, negative = inhibition is 22.7% [at 11.5 µM] (inactive).

On to `O=C(O)C(O)[C@@](O)(Cc1ccc(O)cc1)C(=O)O` (stereo partly specified), for which the Potency result is “inactive”. For the compound `FC(F)(F)c1ccccc1-c1cc(NCc2ccccc2)ncn1`, the Potency entry was “inactive”. As to `C=CCOC(=O)C(C(C)=O)C(NC(=O)OC)c1ccccc1` (stereo unspecified), the activity, negative = inhibition was 29.5% [at 11.5 µM] (inactive). `Cc1ccc(NC(=O)c2cccc(N(C)C)c2)cc1NC(=O)c1ccc(O)cc1`: the Potency entry is “inactive”. Still for that read-out and setting: then `CC(=O)OC1CCC2(O)CC1(C)CCC1C2CC1(C)C` (stereo unspecified), with “inactive”; and `COc1ccc(C2CC(=O)c3c(O)cc(OC4OC(COC5OC(C)C(O)C(O)C5O)C(O)C(O)C4O)cc3O2)cc1O` (stereo unspecified), with “inactive”; and `C=CC(=O)OCCOCCOCCOCCOC(=O)C=C`, with “inactive”. Take `Nc1nc(N)c2[nH]c(CNc3ccc(C(=O)O)cc3)nc2n1`: the activity, negative = inhibition is -2.04% [at 11.5 µM] (inactive). Take `CC1(C)OC2CC3C4CCC5=CC(=O)CCC5(C)C4(F)C(O)CC3(C)[C@]2(C(=O)CCl)O1` (stereo partly specified): the Potency result was “inactive”.

Take `O=C(c1ccco1)N1CCC2(CC1)CN(c1ncccn1)C2`: the Potency entry was “inactive”.

Turning to `O=C(CCc1ccccc1)Nc1cccc(-c2nnc(-c3ccco3)o2)c1`, the Potency was 25.1 µM (active). Consider `CO[C@H]1COC(=O)[C@@H](OCc2ccccc2)/C=C\[C@H](C)[C@@H](OC)COC(=O)[C@H](OCc2ccccc2)/C=C\[C@@H]1C`, for which the activity, negative = inhibition was 30% [at 11.5 µM] (inactive).

Take `COCCn1c(=O)c(-c2cc(F)cc(F)c2)nc2cncnc21`: the Potency result was “inactive”. Turning to `COc1ccccc1-c1nnc(SCC(=O)Nc2ccccc2)o1`, the Potency is 25.1 µM (active).

With `CC(C)CO`, the Potency entry is “inactive”. Same read-out and setting: as for `Cc1ccc(/C(=C/CN2CCCC2)c2ccccn2)cc1`, the entry is “inactive”; as for `CCn1c(SCC(=O)Nc2nc3ccc(OC)cc3s2)nnc1-c1ccoc1C`, “inactive”; as for `N#CC1=C(N)Oc2cc(O)ccc2C1C1CCCCC1` (stereo unspecified), 25.1 µM (active). For the compound `O=C(CSc1n[nH]c(-c2cccnc2)n1)Nc1ccnc2ccccc12`, the Potency is 20 µM (active).

Regarding `COC(=O)[C@H]1C[C@@H]1[C@H](NC(=O)Oc1ccc(F)cc1)c1ccccc1`, the Potency result is “inactive”. The same measure, in the same setting: as for `CCC(C)C(N)C1=NC(C(=O)NC(CC(C)C)C(=O)NC(CCC(=O)O)C(=O)NC(C(=O)NCCCCC2NC(=O)C(CC(N)=O)NC(=O)C(CC(=O)O)NC(=O)C(Cc3cnc[nH]3)NC(=O)C(Cc3ccccc3)NC(=O)C(C(C)CC)NC(=O)C(CCCN)NC2=O)C(C)CC)CS1` (stereo unspecified), the entry is “inactive”; as for `CCCCNc1nc(C)nc2c1nc(-c1ccccc1)n2CCCCN(CC)CC`, “inactive”. On the same count and under the same terms, as for `COc1ccc(CCC(=O)c2c(O)cc(OC3OC(CO)C(O)C(O)C3O[C@@H]3OC(C)C(O)C(O)C3O)cc2O)cc1O` (stereo partly specified), the entry is “inactive”; as for `Cc1cc(/C=N/n2cnnc2)c(C)n1-c1ccc2ncccc2c1`, 15.8 µM (active).

As for `COC(=O)[C@@]1(Cc2ccc(OC)cc2)[C@H]2c3cc(C(=O)N4CCCC4)n(Cc4ccc(OC(F)(F)F)cc4)c3C[C@H]2CN1C(=O)c1ccccc1`, the Potency entry is “inactive”. On the same count and under the same terms, as for `CCC1=C(OC(=O)N(CC)CC)N2C(=O)OC(=NCC3CC3)[C@]2(C)[C@H]2C1=CC[C@H]1C(=O)N(CC(=O)OC)C(=O)[C@H]12`, the entry is “inactive”; as for `CC1(C)C=CC(=O)[C@]2(C)C1CC(=O)[C@]1(C)C2CC[C@@]2(C)C(c3ccoc3)OC(=O)C3OC321` (stereo partly specified), “inactive”; as for `Cc1cccc(CNc2cc(-c3ccccc3Cl)ncn2)c1`, “inactive”. Same read-out and setting: then `CC(C)=CC1C(C(=O)O)C1(C)C` (stereo unspecified), with “inactive”; and `O=C(c1csnn1)N1CCC2(CCN(Cc3nccs3)CC2)CC1`, with “inactive”. Still for that read-out and setting: then `CC(C)NC[C@H](O)c1ccc2ccccc2c1`, with “inactive”; and `CC(C)[C@H]1CC[C@@H](C)C[C@H]1O`, with “inactive”. Take `c1ccc(COc2nsnc2N2CCOCC2)cc1`: the Potency is 25.1 µM (active). Same read-out and setting: as for `COc1ccccc1NC(=O)C1=C(C)NC2=C(C(=O)CCC2)C1c1ccc(C)o1` (stereo unspecified), the entry is “inactive”. In the case of `CCC[C@@H]1C[C@@]1(CCC)C(NC(=O)c1ccc(-c2ccccc2)cc1)c1cccc(Cl)c1` (stereo partly specified), the Potency entry is “inactive”. On the same count and under the same terms, then `Cc1oc2nc(SCC(=O)NCc3cccnc3)nc(N)c2c1C`, with “inactive”; and `O=C(c1cc(C(F)(F)F)cc(C(F)(F)F)c1)N1CCC[C@@]2(CCN(c3ccccn3)C2)C1`, with “inactive”. With `C=CC(=O)c1ccc2ccccc2c1`, the Potency was 10 µM (active). On to `Oc1ccccc1CNCc1ccccc1O`, for which the activity, negative = inhibition was 19.3% [at 11.5 µM] (inactive).

For the compound `C=CC(=C)CCC=C(C)C`, the Potency entry was “inactive”. Regarding `COC(=O)[C@H]1[C@H]2C[C@H]3c4[nH]c5ccccc5c4CCN3C[C@@H]2CC[C@@H]1O`, the Potency entry was “inactive”. As to `CC1=C(C(=O)OCc2ccccc2)C(c2ccc(C(F)(F)F)cc2)NC(=O)N1CCCCCC(=O)O` (stereo unspecified), the Potency result is “inactive”. Turning to `O=C(O)c1ccc(C(=O)c2ccccc2C(=O)O)cc1C(=O)O`, the activity, negative = inhibition was 14.2% [at 11.5 µM] (inactive).

As to `COC(=O)[C@@H]1C[C@@]2(O)[C@H](O)[C@H](O)[C@H](O)C[C@H]2N1Cc1ccc(C(C)(C)C)cc1`, the Potency entry was “inactive”. The same measure, in the same setting: as for `CCC1=C(OC(=O)N(CC)CC)N2C(=O)OC(=NCCc3c[nH]c4ccccc34)[C@]2(C)[C@H]2C1=CC[C@H]1C(=O)N(CC)C(=O)[C@H]12`, the entry is “inactive”; as for `COc1cc(OC)c2c(c1Cl)OC1(C2=O)C(O)=CC(=O)CC1C` (stereo unspecified), “inactive”; as for `COc1cccc(-c2nc(Nc3ccncc3)c3ccccc3n2)c1`, 15.8 µM (active). Same read-out and setting: as for `CCC[C@@H]1C[C@@]1(CCC)C(NS(=O)(=O)c1cccc2cccnc12)c1ccc(Cl)cc1` (stereo partly specified), the entry is “inactive”; as for `COc1ccc(CC(=O)Nc2ccc(-c3nnc(-c4ccccc4)o3)cc2)cc1`, “inactive”; as for `O=C(O)COc1nsnc1N1CCOCC1`, “inactive”. Still for that read-out and setting: as for `COC1C[C@@H](O[C@@H]2C(C)C(=O)OC(C)C(C)C(O)C(C)C(=O)[C@@]3(CO3)CC(C)C(OC3OC(C)CC(N(C)C)C3O)C2C)OC(C)[C@@H]1O` (stereo partly specified), the entry is “inactive”; as for `O=C(CN1CCN(C2CCCCC2)CC1)Nc1ccccc1N1CCCCC1`, 25.1 µM (active).

Consider `COC(=O)[C@@H]1C[C@@]2(O)[C@H](O)[C@H](O)[C@H](O)C[C@H]2N1CC1CCCCC1`, for which the Potency result is “inactive”. Take `CC(=O)OCC(=O)[C@@]1(O)CCC2C3CCC4=CC(=O)CC[C@]4(C)C3C(=O)C[C@]21C` (stereo partly specified): the Potency entry is “inactive”. On to `O=C(NCCCN1CCN(C2CCCCC2)CC1)Nc1ccccc1C(F)(F)F`, for which the Potency entry was “inactive”. Same read-out and setting: then `COc1ccccc1-c1nnc(SCC(=O)N2CC(C)CC(C)C2)o1` (stereo unspecified), with “inactive”; and `COC(=O)[C@@H]1C[C@@]2(O)[C@@H](O)[C@@H](O)[C@@H](O)C[C@H]2N1Cc1ccc(C)s1`, with “inactive”; and `Cc1ccnc(SCCn2c(Br)nc3c2c(=O)[nH]c(=O)n3C)n1`, with “inactive”.

Turning to `O=C(NC1CCCCC1)C1c2ccccc2C(=O)N1Cc1ccco1` (stereo unspecified), the Potency entry is “inactive”. For the compound `COC(=O)NC(c1ccccc1)[C@]1(C(C)=O)CCCC1=O` (stereo partly specified), the activity, negative = inhibition was -3.18% [at 11.5 µM] (inactive). As to `COc1ccc(C[C@H](N)C(=O)N[C@@H]2[C@H](O)[C@H](n3cnc4c(N(C)C)ncnc43)O[C@@H]2CO)cc1`, the Potency result was “inactive”. Take `C=C1C(=O)C23C(O)C1CCC2[C@]12COC3(O)C(O)C1C(C)(C)CC[C@H]2O` (stereo partly specified): the Potency result is “inactive”. Take `CN1CC(=O)N=C1N`: the Potency result was “inactive”. Still for that read-out and setting: then `O=C(NCc1cccs1)c1ccc2c(c1)ncn2C1CCCC1`, with “inactive”; and `O=C(Oc1cc(OC(=O)c2ccccc2)c2c(c1)OC(c1ccc(OC(=O)c3ccccc3)c(OC(=O)c3ccccc3)c1)[C@@H](OC(=O)c1ccccc1)C2)c1ccccc1` (stereo partly specified), with “inactive”. In the case of `Cc1ccc(S(=O)(=O)Nc2ccc3ncccc3c2)cc1`, the Potency entry is “inactive”. Still for that read-out and setting: as for `CC1(C)SC2c3ccccc3C(=O)N2[C@@H]1C(=O)NCc1ccco1` (stereo partly specified), the entry is “inactive”; as for `CC1=C(/C=C/C(C)=C/C=C/C(C)=C/C=C/C=C(C)/C=C/C=C(C)/C=C/C2=C(C)CCCC2(C)C)C(C)(C)CCC1`, “inactive”. Consider `O=C(NCCN1CCOCC1)c1ccc2c(c1)ncn2C1CCCC1`, for which the Potency was 25.1 µM (active). With `O=C1OC(C(O)CO)C(O)=C1O` (stereo unspecified), the Potency result is “inactive”. For `C=C1C([C@@]2(C)C(OC(C)=O)CC(=O)O[C@@](C)(COC(C)=O)C2CC(=O)OC)C(OC=O)C(OC(=O)C(O)C(C)CC)[C@]2(C)C(c3ccoc3)CC(=O)C12O` (stereo partly specified), the Potency result was “inactive”.

As to `NCCNCC1CCNCC1`, the activity, negative = inhibition was -16% [at 11.5 µM] (inactive). Regarding `COc1ccccc1-c1nnc(SCC(=O)Nc2cc(C)on2)o1`, the Potency result is “inactive”. For `COc1ccccc1OCCNCC(O)COc1cccc2[nH]c3ccccc3c12` (stereo unspecified), the Potency entry was “inactive”. Still for that read-out and setting: then `CC(=O)OCC(=O)C1CCC2C3CCC4=CC(=O)CC[C@@]4(C)C3CC[C@]12C` (stereo partly specified), with “inactive”; and `Nc1nc2[nH]c(=O)c(=O)[nH]c2c(=O)[nH]1`, with “inactive”.

Consider `COC(=O)CC1C(C)(C)C(OC(C)=O)C2CC3=C4CC(=O)OC(c5ccoc5)[C@]4(C)CCC3[C@@]1(C)C2=O` (stereo partly specified), for which the Potency result was “inactive”. On the same count and under the same terms, as for `Fc1ccc(Br)cc1/C=N/n1cnnc1`, the entry is “inactive”; as for `C/C=C(/C)C(=O)OC1Cc2c(ccc3ccc(=O)oc23)OC1(C)C` (stereo unspecified), “inactive”. With `Cn1nnnc1SCC(=O)N1CCN(Cc2ccccc2)CC1`, the Potency was 31.6 µM (active). In the case of `CCCCCn1c(SCCC(C)C)nc2c1c(=O)[nH]c(=O)n2C`, the Potency result was “inactive”.

Consider `NS(=O)(=O)c1cc(Cl)c(Cl)c(S(N)(=O)=O)c1`, for which the Potency result is “inactive”. Consider `O=C(OCC(COC(=O)c1ccccc1)(COC(=O)c1ccccc1)COC(=O)c1ccccc1)c1ccccc1`, for which the Potency result was “inactive”.

With `O=C(c1ccco1)N1CCN(C(=O)C2CC(c3ccc(F)cc3)=NO2)CC1` (stereo unspecified), the Potency entry was “inactive”. The same measure, in the same setting: then `Cc1c(S(=O)(=O)O)oc2c1C(=O)C(=O)c1c-2ccc2c1CCCC2(C)C`, with “inactive”. Consider `CCCCCCCCCCCC(=O)O[C@H](CC(=O)O)C[N+](C)(C)C`, for which the Potency entry is “inactive”. For the compound `Cn1cccc1C(=O)N1CCC2(CC1)CN(c1cccc(-c3ccccc3)c1)C2`, the Potency result was “inactive”.

`CC(C)CO/N=C1/C[C@@H](O)[C@@H](O)[C@@H]2[C@@H]3C(=O)N(C[C@@H]4CCCO4)C(=O)[C@H]3CC[C@@H]12`: the activity, negative = inhibition was 8.6% [at 11.5 µM] (inactive). Turning to `Cc1nc2cnc(N3CCNCC3)nc2n(CCc2ccccc2)c1=O`, the Potency result is “inactive”. With `c1nc(COc2nsnc2N2CCOCC2)cs1`, the Potency entry is “inactive”. In the case of `Cc1ccc(OCC(=O)Nc2ccc(-c3nnc(-c4ccco4)o3)cc2)cc1`, the Potency entry is “inactive”. Regarding `Oc1ccc2c(c1)OCC1c3cc4c(cc3OC21)OCO4` (stereo unspecified), the Potency result was “inactive”. In the case of `CCC(CCC(C)C1CCC2C3CC=C4CC(O)CC[C@@]4(C)C3CC[C@@]12C)C(C)C` (stereo partly specified), the Potency entry is “inactive”.
